{"source": "PubChem BioAssay AID1845", "about": "(The Scripps Research Institute Molecular Screening Center, 2009)", "note": "Hit rate of the full screen: of about 290,000 compounds, about 490 (0.17%) were called active. The entries come from a sample that favours actives as a whole. A number with no mark means an inactive call. Rule as the data show it: active = inhibition above about 37%; inactive = the rest."}
{"assay": "compounds displacing fluorescent DNA intercalator, primary screen, artefact control for HCV NS3 helicase inhibitor project, biochemical, FID fluorescence (AID 1845);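 also: 0% = vehicle and 100% = reference compound; higher means more ethidium bromide displaced from hairpin DNA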", "details": "DNA fluorescent intercalator displacement, at 7.9 µM, active compounds read high"}
{"smiles": "CC(C)c1ccc(Nc2nnc(SCC(=O)c3nnc(-c4ccccc4)o3)s2)cc1", "inhibition": "-16.9%"}
{"smiles": "CN(C)c1nc(Nc2ccc(Cl)c(Cl)c2)nc(N(C)C)n1", "inhibition": "-4.12%"}
{"smiles": "CCCNC(=O)N1CCC(c2ccc3c(c2)OCO3)CC1", "inhibition": "-7.97%"}
{"smiles": "CCc1cc(=O)oc2c(C)c(OCC(=O)N3CC[C@@]4(O)CCCC[C@H]4C3)ccc12", "inhibition": "-29.5%"}
{"smiles": "CCCCc1nc(SCC(=O)Nc2nnc(C(C)C)s2)n[nH]1", "inhibition": "-16.5%"}
{"smiles": "COC(=O)c1ccc(/C=N/NC(=O)C(=O)N2CCCCCC2)cc1", "inhibition": "-24.6%"}
{"smiles": "C#CCOCCOCCOCCNc1nc(N2CCN(C(=O)[C@H](C(C)C)n3cc(CCO)nn3)CC2)nc(N2CCN(C(=O)[C@H]([C@@H](C)CC)n3cc(CCCN=C(N)N)nn3)CC2)n1", "inhibition": "21.4%"}
{"smiles": "CCC1CCCCN1CCCNC(=O)c1cc2c(Cl)nc3ccccc3c2s1", "note": "(configuration not stated)", "inhibition": "43.6% (active)"}
{"smiles": "CN1C(=O)/C(=C/c2ccc(C(=O)NC3CCCC3)cc2)Oc2ccccc21", "inhibition": "1.1%"}
{"smiles": "CC(C)[C@@H](NC(=O)OC(C)(C)C)C(=O)NCC1CCC(C(=O)N[C@@H](Cc2ccccc2)C(=O)O)CC1", "note": "(some centres not stated)", "inhibition": "-37.5%"}
{"smiles": "COc1ccccc1N(CC(=O)Nc1ccccc1C(=O)N1CCCC1)S(C)(=O)=O", "inhibition": "-10.3%"}
{"smiles": "CCN(CC(=O)NCc1cccs1)C(=O)c1cccc(S(=O)(=O)Nc2ccccc2OC)c1", "inhibition": "-11.7%"}
{"smiles": "CCC(C(=O)NCCC(C)C)N(Cc1ccccc1Cl)C(=O)c1snc(C(N)=O)c1N", "note": "(configuration not stated)", "inhibition": "-29.9%"}
{"smiles": "COc1ccc2cc(C(=O)C3CCCN(C(=O)c4sc(C)nc4C)C3)ccc2c1", "note": "(configuration not stated)", "inhibition": "-47.1%"}
{"smiles": "O=C(Cn1c(NCCO)nc2ccccc21)c1ccc(Cl)cc1Cl", "inhibition": "8.95%"}
{"smiles": "OC(CN=c1sc2ccccc2n1CC(O)COc1ccccc1)COc1ccccc1", "note": "(configuration not stated)", "inhibition": "-11.1%"}
{"smiles": "CC(C)(C)c1ccc(/C=C/C(=O)NCCCn2ccnc2)cc1", "inhibition": "4.7%"}
{"smiles": "Clc1cc(NC2CCCCC2)ncn1", "inhibition": "-15.2%"}
{"smiles": "CCC1CCCCN1CCCNC(=O)C1CCC(Cn2c(=O)[nH]c3ccccc3c2=O)CC1", "note": "(configuration not stated)", "inhibition": "2.92%"}
{"smiles": "Cc1cccc(OCC(O)Cn2c(=N)n(CCN3CCOCC3)c3ccccc32)c1", "note": "(configuration not stated)", "inhibition": "18.2%"}
{"smiles": "CC(=N\\NC(=O)c1cc(Br)ccc1O)/C(=N/O)C(=O)Nc1ccccc1", "inhibition": "-11.2%"}
{"smiles": "C#CCOCCOCCOCCNc1nc(N2CCN(C(=O)[C@H](CCCCN)n3cc([C@@H](N)C(C)CC)nn3)CC2)nc(N2CCN(C(=O)[C@H](Cc3ccc(O)cc3)n3cc([C@@H](N)C(C)CC)nn3)CC2)n1", "note": "(some centres not stated)", "inhibition": "55.6% (active)"}
{"smiles": "O=C(Nc1ccccc1F)c1ccc(Cn2cc(Br)cn2)cc1", "inhibition": "-14.8%"}
{"smiles": "NC(=O)c1cc(S(=O)(=O)NCCCc2ccco2)cs1", "inhibition": "-3.13%"}
{"smiles": "Clc1nc(NC2CCCC2)nc(N2CCOCC2)n1", "inhibition": "-6.99%"}
{"smiles": "c1ccc2cc3c(NCCN4CCOCC4)ccnc3cc2c1", "inhibition": "63.9% (active)"}
{"smiles": "Oc1c(Cl)cc(Cl)c(Cl)c1Cc1c(O)c(Cl)cc(Cl)c1Cl", "inhibition": "42.8% (active)"}
{"smiles": "O=C(N/N=C/c1cccc(Br)c1)c1ccc(N2CCCC2=O)cc1", "inhibition": "-27.4%"}
{"smiles": "Cc1ccc(S(=O)(=O)NC2CCCCCC2)cc1C(N)=O", "inhibition": "-7.28%"}
{"smiles": "O=C(c1cc(S(=O)(=O)N2CCOCC2)ccc1Cl)N1CCOCC1", "inhibition": "-0.42%"}
{"smiles": "CN(CCO)S(=O)(=O)c1ccc2c(c1)C(=O)c1cc(S(=O)(=O)N(C)CCO)ccc1-2", "inhibition": "0.99%"}
{"smiles": "Cc1ccc2c(c1)N(CC(=O)N1CCC(O)CC1)C(=O)CO2", "inhibition": "-5.64%"}
{"smiles": "Cc1cc(C)n(CCNS(=O)(=O)c2ccc(Cl)cc2)n1", "inhibition": "-8.78%"}
{"smiles": "CN(C)C(=O)CCC(=O)N1CCCCC1C(=O)Nc1ccc(Oc2ccccc2F)cc1", "note": "(configuration not stated)", "inhibition": "-34%"}
{"smiles": "O=C(NCCN1CCN(C(=O)c2cccc([N+](=O)[O-])c2)CC1)C(=O)NCc1ccc(Cl)cc1", "inhibition": "-23.5%"}
{"smiles": "CCc1c(C)c2ccc(OC3CCCCC3=O)cc2oc1=O", "note": "(configuration not stated)", "inhibition": "-19.1%"}
{"smiles": "Cc1cccc(-c2nc(CS(=O)CC(=O)NC(C)CCc3ccccc3)c(C)o2)c1", "note": "(configuration not stated)", "inhibition": "-57.2%"}
{"smiles": "Cc1cnc(C)c(N2CCN(C(=O)C3CCC(=O)N(CCc4cccc(F)c4)C3)CC2)n1", "note": "(configuration not stated)", "inhibition": "-38.6%"}
{"smiles": "Cc1ccc(-n2c(SCC(=O)NCCC3=CCCCC3)nc3n[nH]c(C)c3c2=N)cc1Cl", "inhibition": "-27.4%"}
{"smiles": "Cn1ccc(=Nc2ccc(NC(=O)c3ccc(N=c4ccn(C)c5ccc([N+](=O)[O-])cc45)cc3)cc2)cc1", "inhibition": "99% (active)"}
{"smiles": "COc1ccc(NC(=O)CN2C(=O)COc3ccc(S(=O)(=O)N4CCOCC4)cc32)c(OC)c1", "inhibition": "-13.3%"}
{"smiles": "COc1cccc(NC(=O)Cn2cnc3sc(C)c(S(=O)(=O)N4CCN(C)CC4)c3c2=O)c1", "inhibition": "26.6%"}
{"smiles": "CCOc1ccc(C(O)Cn2c(=N)n(CCN3CCCCC3)c3ccccc32)cc1", "note": "(configuration not stated)", "inhibition": "40.9% (active)"}
{"smiles": "Cc1ccoc1C(=O)Nc1cccc(Oc2ccccc2)c1", "inhibition": "-5.38%"}
{"smiles": "CN(C)CCNC(=O)/C(=C/c1cccc([N+](=O)[O-])c1)NC(=O)c1ccccc1", "inhibition": "14.4%"}
{"smiles": "NS(=O)(=O)c1ccc(CCNc2nc(C(F)(F)F)nc3ccccc23)cc1", "inhibition": "-2.69%"}
{"smiles": "O=C(c1c(F)cccc1F)N1CCN(c2ncc(Br)cn2)CC1", "inhibition": "-20.1%"}
{"smiles": "COc1ccc(CCNC(=O)CN2C(=O)CCSc3ccccc32)c(OC)c1", "inhibition": "-32%"}
{"smiles": "Cn1c(=N)n(CC(O)c2ccccc2)c2ccccc21", "note": "(configuration not stated)", "inhibition": "2.17%"}
{"smiles": "CCN(CC)S(=O)(=O)c1ccc(N2CCOCC2)c(NC(=O)C2CSC3(C)CCC(=O)N23)c1", "note": "(configuration not stated)", "inhibition": "-32.7%"}
{"smiles": "CCc1ccc(C(CNc2nc(C(F)(F)F)nc3ccccc23)N(C)C)cc1", "note": "(configuration not stated)", "inhibition": "39.5% (active)"}
{"smiles": "N#C/C(=C\\c1ccc(-c2cccc([N+](=O)[O-])c2)o1)C(=O)NCCN1CCOCC1", "inhibition": "6.61%"}
{"smiles": "O=C(O)c1ccc2c(=O)n3c(nc2c1)/C(=C/c1ccc(Cl)c([N+](=O)[O-])c1)CC3", "inhibition": "-14.2%"}
{"smiles": "CN1CCN(CCCNC(=O)c2ccc(/C=C3\\Oc4ccccc4N(Cc4ccc(Cl)cc4)C3=O)cc2)CC1", "inhibition": "40.6% (active)"}
{"smiles": "O=C(O)CC(c1ccccc1F)N1Cc2ccccc2C1=O", "note": "(configuration not stated)", "inhibition": "-5.32%"}
{"smiles": "CC(C)(C)OC(=O)CNC(=O)c1[nH]cnc1C(=O)N[C@@H](Cc1ccccc1)C(=O)OCc1ccccc1", "inhibition": "-34.4%"}
{"smiles": "CCOc1ccc(NC(=O)C(C)N2C(=O)c3ccccc3C2=O)cc1", "note": "(configuration not stated)", "inhibition": "-4.96%"}
{"smiles": "CCN(CC)CCNC(=O)c1sc2ncn(CC(=O)Nc3ccc(C)c(Cl)c3)c(=O)c2c1C", "inhibition": "37% (active)"}
{"smiles": "CN(C)CCCn1c(SCc2ccc(Cl)cc2)nnc1-c1ccncc1", "inhibition": "3.61%"}
{"smiles": "C/C(=N/OC(=O)c1ccc(Br)cc1)c1ccc(C)cc1", "inhibition": "-5.35%"}
{"smiles": "COC(=O)c1c(NC(=O)C(=O)N2CCCCC2)sc2c1CC(C)(C)OC2", "inhibition": "-42.8%"}
{"smiles": "C#CCOCCOCCOCCNc1nc(N2CCN(C(=O)[C@H](C(C)C)n3cc(CCO)nn3)CC2)nc(N2CCN(C(=O)[C@H](C(C)C)n3cc(CCO)nn3)CC2)n1", "inhibition": "-49.9%"}
{"smiles": "CC(=O)NC(CC(=O)Nc1nc(-c2ccccc2)c(C(C)=O)s1)c1ccccc1", "note": "(configuration not stated)", "inhibition": "-16.9%"}
{"smiles": "COc1ccc(OC)c(NC(=O)CN(Cc2ccc(Cl)cc2)S(C)(=O)=O)c1", "inhibition": "-26.1%"}
{"smiles": "C#CCOCCOCCOCCNc1nc(N2CCN(C(=O)C(Cc3ccc(O)cc3)n3cc(C(N)CC(C)C)nn3)CC2)nc(N2CCN(C(=O)C(Cc3ccc(O)cc3)n3cc(C(N)C(C)CC)nn3)CC2)n1", "note": "(configuration not stated)", "inhibition": "46.3% (active)"}
{"smiles": "CCN(CC)CCCNC(=O)Cn1cnc2sc(C)c(S(=O)(=O)N3CCN(c4ncccn4)CC3)c2c1=O", "inhibition": "26.1%"}
{"smiles": "O=C(N/N=C/c1ccc(OCC2COCCO2)cc1)c1ccc(Br)cc1", "note": "(configuration not stated)", "inhibition": "-19.9%"}
{"smiles": "O=C(/C=C/c1ccco1)NC(=S)Nc1ccccc1Br", "inhibition": "-8.41%"}
{"smiles": "COc1cccc(CNc2nc(C(F)(F)F)nc3ccccc23)c1", "inhibition": "-5.57%"}
{"smiles": "CC1CC(C)CN(S(=O)(=O)c2cccc3nonc23)C1", "note": "(configuration not stated)", "inhibition": "-7.76%"}
{"smiles": "CCn1c(=O)c(C(=O)NCc2ccc3c(c2)OCO3)c(O)c2ccccc21", "inhibition": "-4.83%"}
{"smiles": "CS(=O)(=O)N(CC(=O)N/N=C/c1ccccn1)c1ccc(Oc2ccccc2)cc1", "inhibition": "-33.5%"}
{"smiles": "Cc1ccc(Nc2c3c(nc4ccccc24)CCC3)cc1", "inhibition": "6.54%"}
{"smiles": "O=S1(=O)N=C(N(CCO)/N=C/c2ccccc2F)c2ccccc21", "inhibition": "-16.3%"}
{"smiles": "O=C(CNC(=O)[C@@H]1Cc2ccccc2CN1)NC1CCCCC1", "inhibition": "0.62%"}
{"smiles": "C=CCOc1ccc(/C=C/C(=O)OCC(=O)NC2CCCCCC2)cc1", "inhibition": "-19.4%"}
{"smiles": "CCOC(=O)C(NS(=O)(=O)c1ccc(C)cc1)(C(F)(F)F)P(=O)(OCC(C)C)OCC(C)C", "note": "(configuration not stated)", "inhibition": "-11.5%"}
{"smiles": "Cc1cccc(NC(=O)CCN2CC(C)CC(C)C2)c1", "note": "(configuration not stated)", "inhibition": "6.82%"}
{"smiles": "O=C(Cc1ccc(Cl)cc1)NC1CCS(=O)(=O)C1", "note": "(configuration not stated)", "inhibition": "-2.95%"}
{"smiles": "COc1ccc(N2CCN(CCNC(=O)Nc3cc(Cl)ccc3Cl)CC2)cc1", "inhibition": "21%"}
{"smiles": "COc1ccc(CNC(=O)C(c2ccc(O)cc2)N(Cc2ccco2)C(=O)c2snc(C(N)=O)c2N)cc1", "note": "(configuration not stated)", "inhibition": "-26.1%"}
{"smiles": "Cc1sc2nc(SCCO)n(-c3ccccc3)c(=O)c2c1C", "inhibition": "-17.8%"}
